High-throughput results from PubChem BioAssay.
c-Myc SMM: binders of human c-Myc. P01106. small molecule microarray, His-c-Myc binding, anti-His fluorescence. calls only. 1.5% of 17,000 active. AID 624141;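 active = spot fluorescence over background with P-value below 7% in all four replicate spots, showing protein binding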;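 also: score is binary with 100 for all four spots passing and 0 otherwise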
NFkB binder: binds human NF-kappa-B p105 on microarray | P19838 | 1.3% of 17,000 active | Small molecule microarray, anti-His fluorescence binding | calls only;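 active = spot fluorescence over background significantly raised, with a chance value under 7% in all four replicate spots of the compound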;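 also: probe protein is his-tagged human p50 processed subunit at 1 µg/ml; raw spot fluorescence signals with no normalization applied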
mut p53 SMM: mutant p53 (human) binding. 0.4% of 17,000 active. calls only. small molecule microarray binding, anti-GST fluorescence;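 active = compounds whose four printed spots each glow above background more than chance allows, each with a p-value under 7%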
STAT3 binder: STAT3 (human) binding. AID 624138. calls only. 0.2% of 17,000 active. P40763. Small molecule microarray, His-STAT3 binding, anti-His fluorescence;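 active = compounds whose four printed spots each show fluorescence over background unusually high for their array block, chance value under 7%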
Numbers without * were called inactive; i = inactive; + = active, no number. Sampled rows, rich in hits. Any-hit rate of the full collection: about 2.5%.

SMILES	c-Myc SMM	NFkB binder	mut p53 SMM	STAT3 binder
CN1CC(C(=O)N[C@]2(C)O[C@@]3(O)[C@@H]4CCCN4C(=O)[C@H](Cc4ccccc4)N3C2=O)C=C2c3cccc4[nH]cc(c34)C[C@H]21 (stereo not given in full)	+	+	i	i
C=C1[C@@H](O)[C@]23C[C@@H]1[C@@H](O)C[C@H]2[C@@]12C4[C@@H]3C[C@@H]1[C@@](C)(CC[C@@H]2O)CN4CC	i	i	i	i
CCn1cnc2c(Nc3cccc(Cl)c3)nc(N[C@@H]3CCCC[C@@H]3N)nc21	+	i	i	i
CCNC(=O)[C@H]1O[C@@H](n2cnc3c(N)ncnc32)C(O)[C@H]1O (stereo not given in full)	i	i	i	i
